# Screens from PubChem BioAssay.
# An excerpt weighted towards active compounds, which were near 3.4% of everything screened.
# TEAD-YAP inh – TEAD-YAP interaction inhibition; HEK-TIYL cells, TEAD-Gal4/YAP UAS-luciferase luminescence; inhibition, % at 9.12 µM; 640,000 tested, 1.4% active; in the data active means inhibition above about 32%;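 further: 0% = median of test compound wells and 100% = reference inhibitor wells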
# FBW7 act – activators of human E3 ligase FBW7. Q969H0. AlphaScreen FBW7–phospho-cyclin E peptide binding, activator screen. normalized activity (activation), % at 26.1 µM. 650,000 tested, 0.13% active. AID 1259310; in the data active means normalized activity above about 1.9%;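 further: purified mutant Fbw7 with reduced substrate affinity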
# GPR151 ag – activates the human receptor GPR151. activation, % at 11.2 µM. 650,000 tested, 1% active. AID 1508602. Q8TDV0. PathHunter beta-arrestin GPR151 cells, luminescence; in the data active means activation above about 4.9%;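 further: 0% = median of compound wells and 100% = cells with positive control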
# MITF inh – inhibitors of human MITF; O75030; AlphaScreen MITF homodimerization, bead proximity signal; inhibition, % at 2.6 µM; 650,000 tested, 0.91% active; in the data active means inhibition above about 50%;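 further: 0% = vehicle wells with protein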
# Target sequence (O75030 whole entry, looked up): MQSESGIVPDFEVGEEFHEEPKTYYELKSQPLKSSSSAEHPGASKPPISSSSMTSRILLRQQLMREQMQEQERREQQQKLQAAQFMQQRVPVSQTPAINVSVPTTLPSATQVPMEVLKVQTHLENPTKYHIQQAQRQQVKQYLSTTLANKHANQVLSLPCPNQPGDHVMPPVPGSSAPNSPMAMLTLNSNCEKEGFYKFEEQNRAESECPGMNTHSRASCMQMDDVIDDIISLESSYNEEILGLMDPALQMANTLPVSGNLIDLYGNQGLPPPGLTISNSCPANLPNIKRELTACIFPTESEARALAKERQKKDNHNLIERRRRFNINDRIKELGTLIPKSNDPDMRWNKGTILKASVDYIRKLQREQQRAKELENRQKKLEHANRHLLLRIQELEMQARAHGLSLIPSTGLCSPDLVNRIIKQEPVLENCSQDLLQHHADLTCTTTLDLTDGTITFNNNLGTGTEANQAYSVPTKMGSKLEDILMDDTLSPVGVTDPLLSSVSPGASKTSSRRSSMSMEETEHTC
# The depositor's hits bear a star; . = no result shown.
SMILES,TEAD-YAP inh,FBW7 act,GPR151 ag,MITF inh
COc1ccccc1-c1nnc(SCc2nc3ccccc3[nH]2)n1C,7,0,0,7
CCN(CC)CCNc1c2c(nc3nnnn13)CCCC2,3,0,0,11
Cc1noc(C)c1-c1nc(Nc2ccc(Oc3ccccc3)cc2)c2ncn(-c3ccsc3)c2n1,-12,0,1,5
COCc1cc(CN(C)C2CCCCC2)c(O)c2ncccc12,74*,-2,0,67*
OCCN1CCN(C(c2ccccn2)c2ccc3cccnc3c2O)CC1 (configuration not stated),10,-1,0,93*
CC(C)(C)c1ccc(C(=O)O/N=C(\N)c2ccccc2)cc1,86*,0,0,-1
O=C(NCc1ccc(F)cc1)NCC1(O)CCCC1,10,0,1,5
CC(=O)c1ccc(S(=O)(=O)N(C)CC(=O)/C=C2/N(C)c3ccccc3C2(C)C)cc1,38*,0,1,4
O=C(Nc1nnc(-c2ccc3c(c2)OCCO3)o1)c1ccccc1Oc1ccccc1,9,0,-1,1
O=C(Nc1cc2c3c(c1)CCC(=O)N3CCC2)c1ccccc1F,3,0,0,1
CC(C)[C@H](Cn1nc(C2CC2)ccc1=O)NC(=O)Cc1cccs1,6,0,0,-4
COc1ccc(Cc2cnc(NC(=O)COc3cccc(C)c3)s2)cc1,52*,0,1,-4
COc1ccc2cc3cc(C(=O)Nc4cc(OC)c(OC)c(OC)c4)oc3nc2c1,58*,0,1,7
COc1ccc(C(C)=O)cc1CSc1nc2c(sc(=S)n2-c2ccc(C)c(C)c2)c(=O)n1-c1ccccc1,-11,0,-1,2
O=C(CCN1Cc2ccccc2OC(c2ccccc2)C1)NCc1cnc2ccccn12 (configuration not stated),-4,0,-1,-4
Cc1csc2ncc(C(=O)NC(CO)CC(C)C)c(=O)n12 (configuration not stated),-12,0,1,12
COc1cc(/C=C2\SC(N3CCCCC3)=NC2=O)ccc1O,50*,0,1,1
CCN1CCN(C(c2cccs2)c2ccc3cccnc3c2O)CC1 (configuration not stated),88*,0,1,18
COC(=O)C1=C(C)NC(=S)NC1c1cn(-c2ccccc2)nc1-c1ccc(Br)cc1 (configuration not stated),-3,0,-1,-17
COc1ccc(-c2nc(NCc3nc4ccccc4[nH]3)c3ncn(-c4ccsc4)c3n2)cn1,78*,1,-1,0
CCOC(=O)c1c(C)[nH]c(C(=O)N/N=C\c2ccc(Br)cc2)c1C,56*,0,2,3
COc1ccc2nc3sc(C(=O)N4CCN(c5ccccc5OC)CC4)c(N)c3cc2c1,-2,0,-1,0
Cc1nc2sccn2c1-c1csc(Nc2cccc(O)c2)n1,37*,0,0,-7
O=C1CC(c2ccccc2OCc2ccccc2)c2cc3c(cc2N1)OCO3 (configuration not stated),5,0,-1,0
Cc1ccccc1NC(=S)Nc1c(C)n(C)n(-c2ccccc2)c1=O,8,0,0,-9
SMILES,TEAD-YAP inh,FBW7 act,GPR151 ag,MITF inh
CCCS(=O)(=O)c1ncc(Cl)c(C(=O)Nc2ccc(OC)cc2)n1,34*,1,-2,16
CCCNc1ccc2ncc(-c3cccc(O)c3)n2n1,0,0,-1,-15
COc1ccc(-c2cnn3c(N4CCC[C@H]4CO)ccnc23)cc1,57*,0,0,-5
Cc1ccc(N2C(=O)SC(Nc3ccccc3)C2=O)cc1 (configuration not stated),-43,0,1,13
N#Cc1ccccc1Nc1cc(NC(=O)Cc2ccc([N+](=O)[O-])cc2)ncc1C(F)(F)F,40*,0,-2,15
CC(/C=C\c1ccccc1)=N/NC(=O)c1ccc([N+](=O)[O-])cc1,-12,0,-1,14
Cc1cccc(C(=O)Nc2nc3ccccc3[nH]2)c1,32*,0,-5,7
Cc1cccc(NC(c2ccccn2)c2c(C)[nH]c3ccccc23)n1 (configuration not stated),-4,0,1,11
CCOC(=O)C(C)Sc1nnc(NC(=O)CCCl)s1 (configuration not stated),0,3.4*,1,21
CCN=C1SC(CC(=O)Nc2cccc(C)c2)C(=O)N1CC (configuration not stated),2,0,1,-11
Oc1ccc(CNc2ccc(Cl)cn2)c2cccnc12,54*,-1,-1,31
CC(C)C(=O)NCC1CCC2(CCN(Cc3ccc(C#CC(C)(C)O)cc3)CC2)O1 (configuration not stated),51*,0,0,-5
Cc1cc(Nc2ccccc2F)nc2cccc(O)c12,43*,0,2,2
CCCCC(C(=O)O)N1C(=O)/C(=C\c2ccco2)SC1=S (configuration not stated),-2,0,0,28
CCOc1ccc(N(CC)S(=O)(=O)c2cccc3cccnc23)cc1,53*,0,-1,6
CC1=C(C(=O)OCCc2ccccc2)C(c2cccc(Oc3ccccc3)c2)C2=C(CCCC2=O)N1 (configuration not stated),0,0,1,-7
Nc1nonc1N=NN(Cc1ccccc1Cl)c1nonc1N,-11,0,0,4
COc1ccc(-c2nc(SCC(=O)O)c3c(=O)n(C)c(=O)n(C)c3n2)cc1,-6,0,-1,-15
COc1ccc(-c2nc3ccccc3n2C)cc1,32*,0,-8,12
Cc1ccc2nsnc2c1NC(=O)Cc1ccccc1,-1,0,0,7
N#CC1=C(N)C(C#N)(C#N)C(c2ccc(O)cc2)C2CCCC=C12 (configuration not stated),11,0,0,-10
COc1ccc(-c2csc(CN3CCN(C(=O)c4ccc(F)c(F)c4)CC3)n2)cc1,50*,0,0,2
CC(C)COC(=O)c1ccc(NC(=O)COc2ccc(Br)cc2)cc1,35*,0,1,0
COc1cc(CN2CCN(c3ccc([N+](=O)[O-])cc3)CC2)cc([N+](=O)[O-])c1O,0,0,1,33
O=C(Nc1ccccc1)c1ccc(F)c(S(=O)(=O)N2CCOCC2)c1,-9,0,-1,-179
O=c1oc2ccccc2nc1CS(=O)(=O)c1ccc(Br)cc1,-66,0,0,13
CCN(CC)c1ccc2cc(S(=O)(=O)c3ccc(F)cc3)c(=O)oc2c1,-17,2.1*,-1,-32
COC(=O)c1ccc2c(c1)C(=O)/C(=C/c1cc(OC)c(OC)c(OC)c1)O2,-8,0,1,5
